According to PubChem BioAssay AID1159580 (chemical genetic matrix, 2015):
“And” between values parts separate entries of the source, which are not always exact repeats. Equal entries are not always repeated. Out of some 5,500 compounds screened, about 2,000 (36%) were called active. Another 18% or so got no clear call; they are omitted. The list shows a part of the results. Values without a mark were called inactive. No stated cut-off is given here; in the data, active means normalized growth mostly below about 0.91 (no sharp cut-off); inconclusive means no clear call, values can overlap the other calls; inactive means mostly above about 0.92.

Assay: chemical genetic growth profiling, strain panel (AID 1159580);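 further: tested at 20 µM; growth read once vehicle control cultures reached saturation at 30 °C; 1 = growth at the plate median or of vehicle wells; lower values mean less growth of the strain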
Conditions: growth OD
[1] = S. cerevisiae deletion strains, locus YAL013W, strain DEP1, hits give low values
[2] = S. cerevisiae deletion strains, locus YAL040C, strain CLN3, hits give low values
[3] = S. cerevisiae deletion strains, locus YCL061C, strain MRC1 (second series), hits give low values
[4] = S. cerevisiae deletion strains, locus YDR363W, strain ESC2, hits give low values
[5] = S. cerevisiae deletion strains, locus YER002W, strain NOP16, hits give low values
[6] = S. cerevisiae deletion strains, locus YGR229C, strain SMI1, hits give low values
[7] = S. cerevisiae deletion strains, locus YMR307W, strain GAS1, hits give low values
[8] = S. cerevisiae deletion strains, locus YNL175C, strain NOP13, hits give low values
[9] = S. cerevisiae deletion strains, locus YNL197C, strain WHI3, hits give low values
[10] = S. cerevisiae deletion strains, locus YNL224C, strain SQS1, hits give low values
[11] = S. cerevisiae deletion strains, locus YOR083W, strain WHI5 (second series), hits give low values
[12] = S. cerevisiae deletion strains, locus YPL241C, strain CIN2, hits give low values
[13] = S. cerevisiae deletion strains, locus YMR263W, strain SAP30, hits give low values
[14] = S. cerevisiae deletion strains, locus YPL055C, strain LGE1, hits give low values

## CNc1ncnc2c1ncn2[C@@H]1O[C@H](CO)[C@H](O)C1O (stereo not given in full)
[1]
  normalized growth: 1.02
[2]
  normalized growth: 1
[3]
  normalized growth: 0.993
[4]
  normalized growth: 0.996
[5]
  normalized growth: 0.978
[6]
  normalized growth: 1.01
[7]
  normalized growth: 1.01
S. cerevisiae deletion strains, locus YNL153C, strain GIM3, hits give low values
  normalized growth: 1.01
[8]
  normalized growth: 0.996
[9]
  normalized growth: 0.999
[10]
  normalized growth: 1
[11]
  normalized growth: 1
[12]
  normalized growth: 1

## Cc1ccccc1CNc1ncnc2c1ncn2C1OC(CO)C(O)C1O (stereo not given)
[1]
  normalized growth: 1.01
[2]
  normalized growth: 0.997
[3]
  normalized growth: 0.999
[4]
  normalized growth: 1.03
[5]
  normalized growth: 1.01
[6]
  normalized growth: 1.02
[13]
  normalized growth: 1
[8]
  normalized growth: 1.01
[9]
  normalized growth: 0.995
[10]
  normalized growth: 1.01
S. cerevisiae deletion strains, locus YNL322C, strain KRE1, hits give low values
  normalized growth: 1.01
[11]
  normalized growth: 1.01
[14]
  normalized growth: 1.01

## OC[C@H]1O[C@@H](n2cnc3c(NCc4ccco4)ncnc32)[C@H](O)[C@@H]1O
S. cerevisiae deletion strains, locus YBR021W, strain FUR4, hits give low values
  normalized growth: 1.02
S. cerevisiae deletion strains, locus YBR229C, strain ROT2, hits give low values
  normalized growth: 1.01
S. cerevisiae deletion strains, locus YCL029C, strain bik1, hits give low values
  normalized growth: 1.01
S. cerevisiae deletion strains, locus YDL035C, strain GPR1, hits give low values
  normalized growth: 1.01
S. cerevisiae deletion strains, locus YDL074C, strain BRE1, hits give low values
  normalized growth: 1.05
S. cerevisiae deletion strains, locus YDL101C, strain DUN1, hits give low values
  normalized growth: 1.03
S. cerevisiae deletion strains, locus YDL185W, strain tfp1, hits give low values
  normalized growth: 1
S. cerevisiae deletion strains, locus YDL192W, strain arf1, hits give low values
  normalized growth: 1
S. cerevisiae deletion strains, locus YDR101C, strain arx1, hits give low values
  normalized growth: 1.02
S. cerevisiae deletion strains, locus YDR150W, strain NUM1, hits give low values
  normalized growth: 1.01
S. cerevisiae deletion strains, locus YDR162C, strain NBP2, hits give low values
  normalized growth: 1.02
S. cerevisiae deletion strains, locus YDR318W, strain mcm21, hits give low values
  normalized growth: 1
S. cerevisiae deletion strains, locus YDR388W, hits give low values
  normalized growth: 0.998
S. cerevisiae deletion strains, locus YDR502C, strain sam2, hits give low values
  normalized growth: 0.998
S. cerevisiae deletion strains, locus YEL061C, strain CIN8, hits give low values
  normalized growth: 1.01
S. cerevisiae deletion strains, locus YER110C, hits give low values
  normalized growth: 1
S. cerevisiae deletion strains, locus YER155C, strain BEM2, hits give low values
  normalized growth: 1.02
S. cerevisiae deletion strains, locus YER167W, strain BCK2, hits give low values
  normalized growth: 1
S. cerevisiae deletion strains, locus YGL078C, strain dbp3, hits give low values
  normalized growth: 0.999
S. cerevisiae deletion strains, locus YGL086W, strain mad1, hits give low values
  normalized growth: 1.02
S. cerevisiae deletion strains, locus YGL248W, strain PDE1, hits give low values
  normalized growth: 1.01
S. cerevisiae deletion strains, locus YGR135W, strain pre9, hits give low values
  normalized growth: 1
[6]
  normalized growth: 1.02
S. cerevisiae deletion strains, locus YGR252W, strain gcn5, hits give low values
  normalized growth: 0.971
S. cerevisiae deletion strains, locus YHR030C, strain SLT2, hits give low values
  normalized growth: 1 and 1.06
S. cerevisiae deletion strains, locus YHR079C, strain IRE1 (second series), hits give low values
  normalized growth: 1.01
S. cerevisiae deletion strains, locus YHR079C, strain IRE1, hits give low values
  normalized growth: 1.04
S. cerevisiae deletion strains, locus YHR094C, strain hxt1, hits give low values
  normalized growth: 1
S. cerevisiae deletion strains, locus YHR129C, strain ARP1, hits give low values
  normalized growth: 1.02
S. cerevisiae deletion strains, locus YHR200W, strain rpn10, hits give low values
  normalized growth: 1.01
S. cerevisiae deletion strains, locus YIL066C, strain RNR3, hits give low values
  normalized growth: 1.01
S. cerevisiae deletion strains, locus YIL073C, strain SPO22, hits give low values
  normalized growth: 1.01
S. cerevisiae deletion strains, locus YIL125W, strain kgd1, hits give low values
  normalized growth: 1.01
S. cerevisiae deletion strains, locus YIR030C, strain dcg1, hits give low values
  normalized growth: 1.01
S. cerevisiae deletion strains, locus YJL095W, strain BCK1, hits give low values
  normalized growth: 1.06 and 1.02
S. cerevisiae deletion strains, locus YJL134W, strain LCB3, hits give low values
  normalized growth: 1.01
S. cerevisiae deletion strains, locus YJL168C, strain set2, hits give low values
  normalized growth: 1.01
S. cerevisiae deletion strains, locus YJL187C, strain SWE1 (second series), hits give low values
  normalized growth: 1.04
S. cerevisiae deletion strains, locus YJR043C, strain POL32, hits give low values
  normalized growth: 1.01
S. cerevisiae deletion strains, locus YJR066W, strain TOR1, hits give low values
  normalized growth: 0.974
S. cerevisiae deletion strains, locus YKL009W, strain mrt4, hits give low values
  normalized growth: 1.02
S. cerevisiae deletion strains, locus YKL068W, hits give low values
  normalized growth: 0.995
S. cerevisiae deletion strains, locus YKL085W, strain MDH1 (second series), hits give low values
  normalized growth: 0.993
S. cerevisiae deletion strains, locus YKL085W, strain MDH1, hits give low values
  normalized growth: 0.993
S. cerevisiae deletion strains, locus YKL190W, strain CNB1, hits give low values
  normalized growth: 1.01
S. cerevisiae deletion strains, locus YKR001C, strain vps1, hits give low values
  normalized growth: 1.01
S. cerevisiae deletion strains, locus YLR039C, strain RIC1, hits give low values
  normalized growth: 1.04
S. cerevisiae deletion strains, locus YLR058C, strain SHM2, hits give low values
  normalized growth: 1.02
S. cerevisiae deletion strains, locus YLR102C, strain apc9, hits give low values
  normalized growth: 1
S. cerevisiae deletion strains, locus YLR113W, strain HOG1, hits give low values
  normalized growth: 1.03
S. cerevisiae deletion strains, locus YLR262C, strain YPT6, hits give low values
  normalized growth: 1.06
S. cerevisiae deletion strains, locus YLR268W, strain sec22, hits give low values
  normalized growth: 1.04
S. cerevisiae deletion strains, locus YLR330W, strain CHS5, hits give low values
  normalized growth: 1.01
S. cerevisiae deletion strains, locus YLR342W, strain FKS1 (second series), hits give low values
  normalized growth: 1.01
S. cerevisiae deletion strains, locus YLR371W, strain rom2, hits give low values
  normalized growth: 1
S. cerevisiae deletion strains, locus YLR418C, strain cdc73, hits give low values
  normalized growth: 1.01
S. cerevisiae deletion strains, locus YML016C, strain PPZ1, hits give low values
  normalized growth: 1.01
S. cerevisiae deletion strains, locus YML032C, strain rad52, hits give low values
  normalized growth: 0.988
S. cerevisiae deletion strains, locus YML124C, strain tub3, hits give low values
  normalized growth: 0.996
S. cerevisiae deletion strains, locus YMR078C, strain ctf18, hits give low values
  normalized growth: 0.998
S. cerevisiae deletion strains, locus YMR223W, strain ubp8, hits give low values
  normalized growth: 1
[13]
  normalized growth: 1.02
[7]
  normalized growth: 1.04
S. cerevisiae deletion strains, locus YNL067W, strain RPL9B, hits give low values
  normalized growth: 1.04
S. cerevisiae deletion strains, locus YNL183C, strain NPR1, hits give low values
  normalized growth: 0.991
S. cerevisiae deletion strains, locus YNL233W, strain BNI4, hits give low values
  normalized growth: 1.05
S. cerevisiae deletion strains, locus YNL250W, strain rad50, hits give low values
  normalized growth: 1.02
S. cerevisiae deletion strains, locus YNL271C, strain bni1, hits give low values
  normalized growth: 1
S. cerevisiae deletion strains, locus YNL298W, strain CLA4, hits give low values
  normalized growth: 0.995
S. cerevisiae deletion strains, locus YNL307C, strain MCK1, hits give low values
  normalized growth: 1.01
S. cerevisiae deletion strains, locus YNR052C, strain pop2, hits give low values
  normalized growth: 0.996
S. cerevisiae deletion strains, locus YOL012C, strain htz1
  normalized growth: 2.36 [resistant] (active)
S. cerevisiae deletion strains, locus YOL147C, strain pex11, hits give low values
  normalized growth: 0.998
S. cerevisiae deletion strains, locus YOR061W, strain CKA2, hits give low values
  normalized growth: 1.01
S. cerevisiae deletion strains, locus YOR069W, strain VPS5, hits give low values
  normalized growth: 1.01
S. cerevisiae deletion strains, locus YOR136W, strain idh2, hits give low values
  normalized growth: 1
S. cerevisiae deletion strains, locus YOR144C, strain elg1, hits give low values
  normalized growth: 0.987
S. cerevisiae deletion strains, locus YOR184W, strain ser1, hits give low values
  normalized growth: 0.999
S. cerevisiae deletion strains, locus YOR231W, strain MKK1, hits give low values
  normalized growth: 1.05
S. cerevisiae deletion strains, locus YOR316C, strain cot1, hits give low values
  normalized growth: 1
[14]
  normalized growth: 1.03
[12]
  normalized growth: 1
S. cerevisiae deletion strains, locus YPL256C, strain CLN2, hits give low values
  normalized growth: 1.06
S. cerevisiae deletion strains, locus YPR119W, strain clb2, hits give low values
  normalized growth: 1
S. cerevisiae deletion strains, locus YPR141C, strain kar3, hits give low values
  normalized growth: 1.01
S. cerevisiae deletion strains, locus YPR163C, strain tif3, hits give low values
  normalized growth: 1
S. cerevisiae deletion strains, locus YPR167C, strain met16, hits give low values
  normalized growth: 1.01
S. cerevisiae deletion strains, strain wtn01, hits give low values
  normalized growth: 1.04
S. cerevisiae strains, strain wild type, hits give low values
  normalized growth: 1.01
